The nature of assay [1]: qHTS assay to test for compound auto fluorescence at 535 nm (green) in HEK293 cells (AID 720680). Background: In qHTS, concentration-response curves come from the screen itself.
Assay [2] is described as follows: qHTS assay to test for compound auto fluorescence at 460 nm (blue) in HEK293 cell free culture (AID 720681). The method, boiled down: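 Test compounds were pinned into cell-free culture medium (DMEM with 10% FBS) and fluorescence was read directly at Ex/Em 405/460 nm. Signals were expressed as fluorescence equivalents of triamterene, with DMSO vehicle as control.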

Assay [3] in a line: qHTS assay to test for compound auto fluorescence at 535 nm (green) in HEK293 cell free culture (AID 720682). The method, boiled down:
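Each library compound, or DMSO control, is added by pintool to medium alone, comprising DMEM and 10% FBS. Emission at 535 nm following 485 nm excitation is quantified against fluorescein.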

Assay [4] is described as follows: qHTS assay to test for compound auto fluorescence at 590 nm (red) in HEK293 cell free culture (AID 720683). A digest of the protocol: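 Tox21 10K library compounds were pinned into cell-free DMEM with 10% FBS and fluorescence was read at excitation 540 nm. Activity is expressed as Rose Bengal sodium equivalency.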
Assay [5] is described as follows: qHTS assay to test for compound auto fluorescence at 590 nm (red) in HepG2 cell free culture (AID 720684). The method, boiled down:
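Readout: intrinsic compound fluorescence at 590 nm emission after 540 nm excitation, scaled to Rose Bengal sodium. Matrix was cell-free MEM with 10% FBS; DMSO vehicle wells served as control.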

The nature of assay [6]: qHTS assay to test for compound auto fluorescence at 460 nm (blue) in HepG2 cell free culture (AID 720685). The method, boiled down:
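Cell-free plates of MEM plus 10% FBS received 23 nL compound or DMSO vehicle; blue-channel (405/460 nm) intensity scored against triamterene as reference fluorophore.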

The nature of assay [7]: qHTS assay to test for compound auto fluorescence at 535 nm (green) in HepG2 cell free culture (AID 720686).
A short description of assay [8]: qHTS assay to test for compound auto fluorescence at 460 nm (blue) in HepG2 cells (AID 720687). The method, boiled down:
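Cells (2,000/well in MEM with 10% FBS) attached overnight at 37 C, then were exposed to compound or DMSO for 1 hr at 37 C, 5% CO2. Fluorescence read at Ex/Em 405/460 nm, expressed as triamterene-equivalent signal.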

Assay [9] deals with Glucocorticoid receptor (Homo sapiens) (UniProt P04150). Put plainly: qHTS assay to identify small molecule agonists of the glucocorticoid receptor (GR) signaling pathway (AID 720691; active means well fitted activation curve with a large enough effect in the signal ratio in the repeat runs, not every such curve was filed as active; the % refers to the signal ratio). A digest of the protocol:
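Steps: seed GR-bla HeLa cells, incubate 4 h at 37 C/5% CO2; pin-transfer DMSO-dissolved compounds; incubate 18 h at 37 C; add LiveBLAzer B/G FRET substrate; after 2 h at room temperature, measure fluorescence.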

Assay [10] shares this target. The experiment in a line: qHTS assay to identify small molecule antagonists of the glucocorticoid receptor (GR) signaling pathway (AID 720692; active means well fitted inhibition curve with a large enough effect in the signal ratio in the repeat runs, not every such curve was filed as active; the % refers to the signal ratio; further: potency means the concentration at half of the fitted maximal effect). A digest of the protocol:
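Antagonism was scored as loss of dexamethasone-driven (5 nM final) reporter signal in HeLa cells bearing a glucocorticoid response element–beta-lactamase construct, after 18 h compound exposure at 37 C and 2 h FRET substrate loading.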

Assay [11] in a line: qHTS assay to identify small molecule antagonists of the glucocorticoid receptor (GR) signaling pathway - cell viability counter screen (AID 720693). Further: nearly all actives have a fitted effect of over 55% in size.
Assay [12] in a line: qHTS assay for identifying genotoxic compounds that show differential cytotoxicity against isogenic chicken DT40 cell lines with known DNA damage response pathways - wild type cell line (AID 743012). Further: nearly all actives have a fitted effect of over 60% in size. Further: potency means the concentration at half of the fitted maximal effect. The method, boiled down: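 Cytotoxicity in repair-proficient parental chicken DT40 cells serves as the comparator for Rad54/Ku70- and Rev3-deficient lines. Cells were exposed to compounds for 40 h at 37 C/5% CO2, and ATP-based luminescence (CellTiter-Glo) measured viability.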

Assay [13] can be described thus: qHTS assay for identifying genotoxic compounds that show differential cytotoxicity against isogenic chicken DT40 cell lines with known DNA damage response pathways - Rev3 mutant cell line (AID 743014). Further: nearly all actives have a fitted effect of over 55% in size. Further: potency means the concentration at half of the fitted maximal effect.
The nature of assay [14]: qHTS assay for identifying genotoxic compounds that show differential cytotoxicity against isogenic chicken DT40 cell lines with known DNA damage response pathways - Rad54/Ku70 mutant cell line (AID 743015). Further: nearly all actives have a fitted effect of over 60% in size. Further: potency means the concentration at half of the fitted maximal effect.
Assay [15] in a line: qHTS assay to identify small molecule antagonists of the androgen receptor (AR) signaling pathway - cell viability counter screen (AID 743033; further: nearly all actives have a fitted effect of over 45% in size).
Assay [16] can be described thus: qHTS assay to identify small molecule antagonists of the androgen receptor (AR) signaling pathway using the MDA cell line - cell viability counter screen (AID 743041; further: nearly all actives have a fitted effect of over 45% in size). The method, boiled down:
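qHTS viability read-out; MDA-kb2 AR-luc; R1881-stimulated; 16 h exposure at 37C, 0% CO2; CellTiter-Fluor, 30 min; fluorescence intensity.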

Assay [17] is described as follows: qHTS assay to identify small molecule antagonists of the thyroid receptor (TR) signaling pathway - cell viability counter screen (AID 743064). Further: nearly all actives have a fitted effect of over 50% in size. The method, boiled down:
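CellTiter-Fluor readout, 30 min at 37 °C/5% CO2, following 23.5 h incubation of GH3.TRE-Luc cells with test compound and 1 nM T3 (final).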

The target in assay [18] is Androgen receptor (Homo sapiens) (UniProt P10275). Put plainly: qHTS assay to identify small molecule agonists of the androgen receptor (AR) signaling pathway (AID 743036; active means well fitted activation curve with a large enough effect in the signal ratio in the repeat runs, with a control signal flat, not every such curve was filed as active; the % refers to the signal ratio). The method, boiled down: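 Following a 4 h settling period, AR-UAS-bla HEK293 cells were dosed with compounds for 16 h at 37C. A 2 h room-temperature incubation with LiveBLAzer B/G FRET substrate preceded the fluorescence measurement.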
Chain of Androgen receptor (Homo sapiens) (P10275 whole entry, looked up): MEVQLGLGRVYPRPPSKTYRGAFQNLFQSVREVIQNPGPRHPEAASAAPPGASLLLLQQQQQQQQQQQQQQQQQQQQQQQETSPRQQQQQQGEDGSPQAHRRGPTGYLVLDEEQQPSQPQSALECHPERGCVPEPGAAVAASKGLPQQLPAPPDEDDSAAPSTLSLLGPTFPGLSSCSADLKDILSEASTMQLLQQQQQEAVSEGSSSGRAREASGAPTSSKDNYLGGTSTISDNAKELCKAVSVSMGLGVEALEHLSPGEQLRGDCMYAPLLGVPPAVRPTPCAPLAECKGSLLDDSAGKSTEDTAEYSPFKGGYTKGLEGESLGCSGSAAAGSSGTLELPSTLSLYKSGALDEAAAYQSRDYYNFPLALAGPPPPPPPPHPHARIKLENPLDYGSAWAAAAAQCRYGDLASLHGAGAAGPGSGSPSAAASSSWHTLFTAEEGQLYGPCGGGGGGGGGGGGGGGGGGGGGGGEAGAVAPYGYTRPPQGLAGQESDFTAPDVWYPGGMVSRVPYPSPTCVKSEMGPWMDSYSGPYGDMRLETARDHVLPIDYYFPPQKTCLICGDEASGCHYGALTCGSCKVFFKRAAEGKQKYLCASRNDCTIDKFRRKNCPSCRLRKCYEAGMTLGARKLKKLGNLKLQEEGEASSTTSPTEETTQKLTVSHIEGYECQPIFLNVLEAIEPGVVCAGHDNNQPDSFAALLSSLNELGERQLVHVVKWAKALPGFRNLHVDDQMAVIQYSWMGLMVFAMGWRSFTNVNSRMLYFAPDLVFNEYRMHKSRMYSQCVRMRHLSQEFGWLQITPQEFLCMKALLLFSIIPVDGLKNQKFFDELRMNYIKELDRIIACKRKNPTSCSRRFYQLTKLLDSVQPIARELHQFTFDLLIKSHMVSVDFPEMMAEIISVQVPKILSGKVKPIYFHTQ

Assay [19] shares this target. The experiment in a line: qHTS assay to identify small molecule agonists of the androgen receptor (AR) signaling pathway using the MDA cell line (AID 743040; further: nearly all actives have a fitted effect of over 20% in size; further: potency means the concentration at half of the fitted maximal effect). A digest of the protocol:
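Agonist activity is measured as luciferase luminescence in human MDA-kb2 cells whose MMTV reporter responds to both AR and GR. Compounds in DMSO incubate 16 h at 37C, 0% CO2, and ONE-Glo is read after 30 min.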

For assay [20] the target is unchanged. Put plainly: qHTS assay to identify small molecule antagonists of the androgen receptor (AR) signaling pathway (AID 743035; active means well fitted inhibition curve with a large enough effect in the signal ratio in the repeat runs, not every such curve was filed as active; the % refers to the signal ratio; further: potency means the concentration at half of the fitted maximal effect). The method, boiled down:
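Steps: seed AR-UAS-bla GripTite HEK293 cells, incubate 4 h at 37C; pin in test compound, then add agonist R1881; incubate 16 h at 37C; add LiveBLAzer B/G FRET substrate, 2 h at room temperature; read fluorescence.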

Unmarked numbers belong to inactive results. Inconclusive results are not listed. Activity calls are given as the source filed them. Unless noted, the call rests on the fitted dose curve; in most records, active means well fitted curve in the direction sought with a large enough effect in the repeat runs; inconclusive means weak or mixed curves; inactive means no such curve, though single readings can be large; an effect the other way counts as inactive or inconclusive.

This is an account of results in PubChem BioAssay (Tox21).
On the % scale 0 is the no-effect control and ±100 the full control effect.

Chain of Glucocorticoid receptor (Homo sapiens) (P04150 whole entry, looked up): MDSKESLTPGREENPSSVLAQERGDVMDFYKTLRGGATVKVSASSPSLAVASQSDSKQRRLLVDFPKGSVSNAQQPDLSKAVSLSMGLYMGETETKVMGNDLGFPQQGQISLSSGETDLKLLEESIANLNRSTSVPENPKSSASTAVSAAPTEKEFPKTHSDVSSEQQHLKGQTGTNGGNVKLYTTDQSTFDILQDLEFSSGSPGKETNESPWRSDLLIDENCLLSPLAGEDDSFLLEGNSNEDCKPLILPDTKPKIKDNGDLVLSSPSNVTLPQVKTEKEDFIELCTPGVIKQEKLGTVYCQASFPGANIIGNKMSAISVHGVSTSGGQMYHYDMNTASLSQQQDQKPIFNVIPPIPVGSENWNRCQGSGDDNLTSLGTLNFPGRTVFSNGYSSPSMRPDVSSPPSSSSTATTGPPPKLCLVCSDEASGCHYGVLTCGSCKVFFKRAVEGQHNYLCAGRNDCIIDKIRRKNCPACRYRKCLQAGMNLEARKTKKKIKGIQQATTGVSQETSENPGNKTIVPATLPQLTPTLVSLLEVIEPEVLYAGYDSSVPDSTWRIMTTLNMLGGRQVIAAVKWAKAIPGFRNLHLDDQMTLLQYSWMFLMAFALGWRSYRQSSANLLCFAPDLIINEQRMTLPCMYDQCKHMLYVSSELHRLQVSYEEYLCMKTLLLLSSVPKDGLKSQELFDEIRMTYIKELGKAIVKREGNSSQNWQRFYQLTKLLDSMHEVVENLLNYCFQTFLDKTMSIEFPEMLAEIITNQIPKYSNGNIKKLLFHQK

For the compound `CC(C)NCC(O)c1ccc(N)c(C#N)c1` (centres undefined), the compound was called inactive in assay [1], in assay [2], in [3], in [4], in [5] and in assay [6]. Also, the compound was classed as inactive in assay [7], in assay [8] and in assay [9]. Besides, the Potency result in [10], in assay [11], in assay [12], in [13], in assay [14] and in [15] was “inactive” each time. For the same compound, the Potency entry in assay [16] and in assay [17] was “inactive” throughout.
Consider `C#CCN1C(=O)COc2cc(F)c(N3C(=O)C4=C(CCCC4)C3=O)cc21`, for which the outcome in assay [1], in assay [2], in [3], in [4], in assay [5] and in assay [6] was inactive. For the same compound, the result in [7], in [8], in assay [9] and in assay [18] was inactive. The Potency entry in assay [10], in assay [11], in assay [15], in [19], in assay [16] and in assay [17] was “inactive” in each case. Besides, the Potency in assay [12] was 61.1 µM (active).
As to `Cc1ncc2n1-c1ccc(Cl)cc1C(c1ccccc1F)=NC2`, the compound was classed as inactive in assay [1], in assay [2], in assay [3], in assay [4], in assay [5] and in assay [6]. The call in [7], in assay [8] and in [9] was inactive. Moreover, the Potency in assay [10] is 16.9 µM (active). Further, the Potency result in assay [11], in assay [13], in assay [15] and in assay [16] was “inactive” throughout.
On to `CC(=O)Nc1cc([As](=O)(O)O)ccc1O`, for which the result in assay [1], in assay [2], in assay [3], in [4], in assay [5] and in [6] was inactive. Further, the outcome in [7], in [8] and in assay [9] was inactive. For the same compound, the Potency entry in assay [10], in assay [11], in assay [12], in assay [14], in [16] and in assay [17] was “inactive” each time.
For the compound `CS(=O)(=O)c1cc(C(F)(F)F)ccc1C(=O)c1cnoc1C1CC1`, the outcome in [1], in assay [2], in [3], in assay [4], in assay [5] and in assay [6] was inactive. The outcome in assay [7], in assay [8] and in assay [9] was inactive. The Potency result in [10], in [11], in [12], in assay [14], in assay [15] and in assay [16] was “inactive” in each case. Moreover, in assay [17], the Potency entry was “inactive”.
With `CC(C)CC(N(C)C)C1(c2ccc(Cl)cc2)CCC1` (centres undefined), the compound was classed as inactive in [1], in assay [2], in assay [3], in [4], in assay [5] and in assay [6]. Moreover, the compound was classed as inactive in [7], in assay [8] and in [9]. The Potency result in [10], in [11], in assay [13], in [15] and in assay [16] was “inactive” in each case.
In the case of `C#C[C@]1(O)C=C[C@H]2[C@@H]3CCC4=CC(=O)CC[C@@H]4[C@H]3CC[C@@]21CC`, the compound was classed as inactive in [1], in assay [2], in assay [3], in [4], in [5] and in [6]. For the same compound, the compound was classed as inactive in assay [7], in assay [8] and in assay [9]. Moreover, the Potency result in [11], in assay [15] and in [16] was “inactive” in each case. Further, the Potency in assay [12] was 23.7 µM (active); in assay [13], 26.6 µM (active); in assay [14], 23.7 µM (active); in assay [20], 0.19 µM (active); in assay [19] it was 0.0133 µM (active).
Turning to `O=C(CCCN1CCC(n2c(=O)[nH]c3ccccc32)CC1)c1ccc(F)cc1`, in assay [1], the fluorescence, % of fluorescein is 0.0703% [at 18.6 µM]. Also, the fluorescence, % of fluorescent control in [2] is 0.0625% [at 18.6 µM]; in [4] it was -0.0219% [at 18.6 µM]; in [6] it was -0.0144% [at 18.6 µM]; in assay [8] it was 0.0395% [at 18.6 µM]. The activity change in [3] was -0.0154% [at 18.6 µM]. Besides, the fluorescence, % of Rose Bengal in assay [5] was 0.463% [at 18.6 µM]. Besides, in assay [7], the fluorescence, % of fluorescein control is 0.027% [at 18.6 µM]. Further, the compound was classed as inactive in [9] and in assay [18]. In addition, the Potency entry in assay [10], in assay [11], in assay [15], in assay [20], in assay [19] and in assay [16] was “inactive” in each case. Moreover, the Potency entry in assay [17] was “inactive”. Also, the Potency in assay [12] is 12.7 µM (active); in assay [14] it was 10.1 µM (active).
